In the library only some 5.1% were active in any assay of this set; here they are far more common.
CRFR2-BP ag: agonists of human CRF-binding protein/CRF-R2 receptor complex | HEK293 CRF-R2/CRF-BP, calcium dye fluorescence (FLIPR); percent of saturating CRF peptide response | activation, % at 13.2 µM | 350,000 compounds, 0.46% hits;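 active = activation of at least 50%, plus an integration ratio under a set limit after plate pattern correction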;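 note: plate controls were neutral control wells without compound for no effect and CRF at EC100 for full effect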
CRFR2-BP antag: antagonists of CRF-binding protein/CRF-R2 receptor complex; AID 588475; inhibition, % at 11.8 µM; 350,000 compounds, 0.59% hits; HEK293 CRF-R2/CRF-BP, CRF-induced calcium fluorescence;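 active = inhibition of the ligand-induced calcium signal above about 50% at the single tested concentration, limit read from the data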
NR3A LBD binder: modulators (binders) of human NR3A ligand-binding domain | NR3A LBD differential scanning fluorimetry, Tm shift; 0% = protein alone, 100% = glycine-bound protein | Tm shift relative to glycine control, % at 25 µM | 340,000 compounds, 2.5% hits | AID 1259313;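 active = melting temperature shift of at least 10% of the positive control shift, at one fixed dose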
ANO1 activ: activators or potentiators of mouse TMEM16A chloride channel; 340,000 compounds, 0.3% hits; HEK293 TMEM16A/YFP-H148Q/I152L, iodide quench fluorescence; hits give low values; B-score at 10 µM;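 active = fluorescence-ratio B-score plate-corrected deviation score at least 3 library SD below zero, with starting fluorescence score within 5 deviations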;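 note: channel opened by trigger with iodide after compound preincubation; score built on the fluorescence ratio of max minus min over baseline; more negative score means more quench and so TMEM16A activation or potentiation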
ANO1 block: inhibitors of mouse TMEM16A calcium-activated chloride channel. Q8BHY3. HEK293 TMEM16A/YFP iodide influx fluorescence, ionomycin. 310,000 compounds, 1.2% hits. normalized B-score (activity score, 25-100; higher = stronger inhibition) at 10 µM;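 active = ratio plate-corrected score three or more library SD toward inhibition, starting fluorescence score within five deviations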;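 note: score derived from kinetic fluorescence span divided by baseline fluorescence per well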
MPTP block: permeability transition pore inhibition | isolated mouse mitochondria, Ca2+ swelling absorbance, 30 min | 360,000 compounds, 1.4% hits | inhibition, % at 10 µM;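 active = inhibition of 50% or more, scaled per plate between neutral and stimulator controls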;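 note: 0% = DMSO wells given calcium and 100% = 1 mM EGTA wells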
MPTP counter: mitochondrial membrane potential, counter-screen | shares compounds with MPTP block | isolated mitochondria, Rhodamine 123 fluorescence | inhibition, % at 10 µM | 5,000 compounds, 78% hits | AID 624504; in the data active = inhibition above about 22%;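 note: 0% = DMSO vehicle and 100% = positive control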
MPTP abs DR: MPTP inhibition, dose response swelling confirmation | shares compounds with MPTP block | isolated mitochondria swelling, absorbance | IC50, µM | 780 compounds, 58% hits; in the data active = IC50 below about 20 µM
MPTP counter DR: MPTP inhibitor counter-screen activity, dose response | IC50, µM | 780 compounds, 49% hits | shares compounds with MPTP block | isolated mitochondria counterscreen, fluorescence read-out; in the data active = IC50 below about 80 µM
Starred values were filed as active, the others as inactive.

How did O=S(CC(O)c1ccccc1)c1ccccc1 (stereo unspecified) do in these assays?
CRFR2-BP ag: 0; CRFR2-BP antag: 1; MPTP block: -2

What do the screens show for `CC(C)COc1ccc(-c2nnc(-c3ccncc3)o2)cc1`?
CRFR2-BP ag: 0; CRFR2-BP antag: 4; NR3A LBD binder: 0; ANO1 activ: inactive; ANO1 block: inactive; MPTP block: 59*; MPTP counter: 51*

How did CCc1nonc1NC(=O)c1oc2ccc(F)cc2c1C do in these assays?
CRFR2-BP ag: -1; CRFR2-BP antag: -5; NR3A LBD binder: -2; ANO1 activ: inactive; ANO1 block: inactive; MPTP block: -1

Results for C[C@H](CO)N1C[C@H](C)[C@@H](CN(C)C(=O)Nc2ccc3c(c2)OCO3)Oc2ccc(NS(=O)(=O)c3cn(C)cn3)cc2C1=O ?
CRFR2-BP ag: 0; CRFR2-BP antag: 1; NR3A LBD binder: 1; ANO1 activ: inactive; MPTP block: 0

What do the screens show for `CC1=CC(C)(C)N2C(=O)C3(N=C(N)NC(Nc4ccccc4)=N3)c3cc(C)cc1c32` (stereo unspecified)?
CRFR2-BP ag: 2; CRFR2-BP antag: -9; NR3A LBD binder: -4; ANO1 activ: inactive; ANO1 block: inactive; MPTP block: 88*; MPTP counter: -12; MPTP abs DR: 9.3*; MPTP counter DR: >80

Results for C=CCn1c(SCC(=O)NC2CC2)nnc1-c1cccs1 ?
CRFR2-BP ag: -1; CRFR2-BP antag: -1; NR3A LBD binder: -1; ANO1 activ: inactive; ANO1 block: inactive; MPTP block: -1

What do the screens show for `CN(C(=O)COc1ccccc1C(=O)NCCOc1ccccc1)c1ccccc1`?
CRFR2-BP ag: -2; CRFR2-BP antag: -4; NR3A LBD binder: -5; ANO1 activ: inactive; ANO1 block: 25*; MPTP block: 51*; MPTP counter: 31*

How did COc1cc(NC(=O)CCNS(=O)(=O)c2cc(Br)cnc2N)cc(OC)c1 do in these assays?
CRFR2-BP ag: -2; CRFR2-BP antag: -8; NR3A LBD binder: -6; ANO1 activ: inactive; ANO1 block: inactive; MPTP block: 0

How did O=C(CSc1ccc([N+](=O)[O-])cc1)Nc1cccc(S(=O)(=O)Nc2ccccc2F)c1 do in these assays?
CRFR2-BP ag: -1; CRFR2-BP antag: -18; NR3A LBD binder: 24*; ANO1 activ: inactive; ANO1 block: inactive; MPTP block: 87*; MPTP counter: 68*

Results for CN(C(=O)c1cccc(NC(=O)Cc2cccc([N+](=O)[O-])c2)c1)C1CCCC1 ?
CRFR2-BP ag: -1; CRFR2-BP antag: 12; NR3A LBD binder: -7; ANO1 activ: inactive; MPTP block: 2

Results for Cc1cc(=O)[nH]c(SCC(=O)/C=C2\N(C)c3ccccc3C2(C)C)n1 ?
CRFR2-BP ag: 3; CRFR2-BP antag: 8; NR3A LBD binder: -6; ANO1 activ: inactive; ANO1 block: inactive; MPTP block: 89*; MPTP counter: 53*

What do the screens show for `CC(C)(C)c1ccc(C(O)CCCN2CCC(C(O)(c3ccccc3)c3ccccc3)CC2)cc1` (stereo unspecified)?
CRFR2-BP ag: 0; CRFR2-BP antag: -24; NR3A LBD binder: 1; ANO1 activ: inactive; ANO1 block: inactive; MPTP block: 92*; MPTP counter: -20

How did COc1ccccc1N1CCN(c2ccc3c(c2)S(=O)(=O)c2cccc(C(=O)NCc4cccc(F)c4)c2C3=O)CC1 do in these assays?
CRFR2-BP ag: 0; CRFR2-BP antag: 5; MPTP block: 0

Results for Cc1ccccc1-n1ncc2c(SCC(=O)NC3CCCC3)ncnc21 ?
CRFR2-BP ag: -1; CRFR2-BP antag: 1; NR3A LBD binder: -1; ANO1 activ: inactive; ANO1 block: inactive; MPTP block: 80*; MPTP counter: 28*

How did CCN(CC(=O)Nc1c(F)cccc1F)C(=O)c1cc([N+](=O)[O-])ccc1N1CCCCC1 do in these assays?
CRFR2-BP ag: 0; CRFR2-BP antag: -13; NR3A LBD binder: 0; ANO1 activ: inactive; ANO1 block: inactive; MPTP block: 0

How did COc1ccccc1-n1cc(C(=O)c2cc(Cl)ccc2O)cc(C#N)c1=O do in these assays?
CRFR2-BP ag: 6; CRFR2-BP antag: 18; NR3A LBD binder: -7; ANO1 activ: inactive; ANO1 block: inactive; MPTP block: 0

Results for O=C(NCCc1ccc(F)cc1)c1ccc([N+](=O)[O-])cc1 ?
CRFR2-BP ag: -3; CRFR2-BP antag: 20; NR3A LBD binder: -2; ANO1 activ: inactive; ANO1 block: inactive; MPTP block: 0

What do the screens show for `CSc1nsc(/C=C/Nc2ccc(F)cc2)c1C#N`?
CRFR2-BP ag: 2; CRFR2-BP antag: -27; NR3A LBD binder: 5; ANO1 activ: inactive; ANO1 block: inactive; MPTP block: 60*; MPTP counter: 31*

Results for O=C(CSc1nc2ccccc2c(=O)[nH]1)Nc1ccccc1N1CCOCC1 ?
CRFR2-BP ag: 8; CRFR2-BP antag: -20; NR3A LBD binder: -1; ANO1 activ: inactive; ANO1 block: inactive; MPTP block: 0

What do the screens show for `O=C(Nc1ccccc1)c1cc(C2CCCCN2S(=O)(=O)c2ccc(F)cc2F)on1` (stereo unspecified)?
MPTP block: 1

How did COc1ccc(CCNCc2ccc(OCc3ccccc3)cc2)cc1 do in these assays?
CRFR2-BP ag: 4; CRFR2-BP antag: -6; NR3A LBD binder: 1; ANO1 activ: inactive; ANO1 block: inactive; MPTP block: 98*; MPTP counter: -2; MPTP abs DR: 4.4*; MPTP counter DR: 28*

What do the screens show for `Cc1ccccc1CN1CCN(CC(=O)NCCCN2CCN(c3ccc(F)cc3)CC2)C1=O`?
CRFR2-BP ag: -3; CRFR2-BP antag: -12; NR3A LBD binder: 0; ANO1 activ: inactive; ANO1 block: inactive; MPTP block: 56*; MPTP counter: 18

Results for Nc1nc2ccccc2cc1C(=O)NCc1ccc(Cl)cc1Cl ?
MPTP block: 67*; MPTP counter: 97*

Source: PubChem BioAssay (several laboratories)
